HepG2 tox-1 – qHTS for Inhibitors of TGF-b: Cytotox Counterscreen | HepG2 CAGA-GFP viability, ATP luminescence, 18 h | Potency, µM (series often up to 46.1 µM), for the others: at the highest dose activity change, negative = cytotoxicity, actives largely listed as cytotoxic | 410,000 tested, 0.76% active | AID 588856, 2011; further: potency means the concentration at half of the fitted maximal effect
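CellTiter-Glo luminescence gave cytotoxicity after 18 hours at 37 degrees C. The cells were HepG2 CAGA-GFP in 1% FBS DMEM, stimulated with 500 pg/mL TGF-beta after compound addition. %Activity was normalised to no-cell wells (complete cell-killing) and DMSO (no toxicity), and curves were fitted and classified.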
D3 antag – qHTS of D3 Dopamine Receptor Antagonist: qHTS; D3R cells, DiscoveRx beta-arrestin luminescence, antagonist mode; stronger effect = lower value; max response, negative = inhibition, %; 360,000 tested, 2.5% active; in the data active means max response below about -50%; inconclusive means no clear call, values can overlap the other calls; further: on the % scale 0 is the no-effect control and ±100 the full control effect
Target sequence (P35462 whole entry, looked up): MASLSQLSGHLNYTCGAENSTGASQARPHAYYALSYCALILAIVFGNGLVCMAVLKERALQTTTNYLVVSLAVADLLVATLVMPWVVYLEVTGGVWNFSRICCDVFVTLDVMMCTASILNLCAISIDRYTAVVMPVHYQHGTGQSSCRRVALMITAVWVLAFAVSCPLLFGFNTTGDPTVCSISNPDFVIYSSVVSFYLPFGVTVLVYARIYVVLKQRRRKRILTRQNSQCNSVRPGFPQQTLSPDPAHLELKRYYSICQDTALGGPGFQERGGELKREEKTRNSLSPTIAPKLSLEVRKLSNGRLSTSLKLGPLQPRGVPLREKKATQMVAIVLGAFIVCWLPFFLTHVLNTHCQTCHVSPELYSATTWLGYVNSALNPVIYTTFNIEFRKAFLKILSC
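Cells plated overnight at 1500 cells/well, then exposed to library compounds with dopamine controls for 90 minutes at 37 degrees C. DiscoveRx reagent added for 30–60 minutes at room temperature; luminescence read, quantitative HTS format.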
TGFb inhibitor – qHTS for Inhibitors of TGF-b; HepG2 CAGA-GFP TGF-b/SMAD3 reporter, GFP fluorescence, 18 h; TGF-beta stimulated, 500 pg/mL final; AID 588855, 2011; Potency, µM (top dose mostly 46.1 µM), inactives show top-dose activity, negative = inhibition, actives largely listed as inhibitors; 410,000 tested, 1.2% active; further: potency means the concentration at half of the fitted maximal effect; on the % scale 0 is the no-effect control and ±100 the full control effect; nearly all actives have a fitted effect of over 65% in size
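TGF-beta reporter screen: HEPG2 CAGA-GFP, 1% FBS, 500 pg/mL TGF-beta final, 18 h; per-cell GFP summed per well; curves fitted and categorized by class.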
DRD3 agonist – qHTS of D3 Dopamine Receptor Agonist: qHTS | D(3) dopamine receptor (Homo sapiens), P35462 | D3R DiscoveRx beta-arrestin cells, luminescence, 90 min | max activation, % | 410,000 tested, 0.58% active; in the data active means max activation above about 30%; further: 0% is about no effect
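Agonist mode: compounds and dopamine controls were applied to plated cells for 90 min at 37 degrees C after an overnight attachment at 1500 cells/well. Luminescent read-out followed 30 - 60 minutes at room temperature with DiscoveRx detection reagent.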
ATXN2 expr inh – Primary qHTS for Inhibitors of ATXN expression | HEK-293 ATXN2-luciferase reporter, luminescence, 24 h | Potency, µM (highest dose often 57 µM), for the others: top-dose activity change, negative = inhibition, actives largely listed as inhibitors | 360,000 tested, 0.72% active; further: potency means the concentration at half of the fitted maximal effect; on the % scale 0 is the no-effect control and ±100 the full control effect; nearly all actives have a fitted effect of over 55% in size
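ATXN2-luciferase reporter cells (luciferase flanked by upstream and downstream ATXN2 gene portions) were treated 24 h at 37 °C with compounds at up to 57 uM. SteadyGlo luminescence gave expression; GF-AFC fluorescence gave viability.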
S2 tox – Viability Counterscreen for Primary qHTS for Inhibitors of ATXN expression; S2 cells (HEK-293 line with an ATXN2-luciferase reporter) viability, CellTiter-Fluor protease fluorescence, 24 h; Potency, µM (top dose mostly 56.7 µM), actives largely listed as cytotoxic; 400,000 tested, 0.49% active; further: potency means the concentration at half of the fitted maximal effect; nearly all actives have a fitted effect of over 40% in size
TGFb confirm – qHTS for Inhibitors of TGF-b: Confirmation of Cherry Picks. shares compounds with TGFb inhibitor. HepG2 CAGA-GFP TGF-b reporter, GFP fluorescence, 18 h; cells stimulated with TGF-beta, 500 pg/mL. Potency, µM (highest dose often 46.1 µM), for inactives: at the top dose activity, negative = inhibition, hits mostly inhibitors. 1,600 tested, 63% active; further: potency means the concentration at half of the fitted maximal effect; on the % scale 0 is the no-effect control and ±100 the full control effect; nearly all actives have a fitted effect of over 65% in size
HepG2 tox-2 – qHTS for Inhibitors of TGF-b: Cytotox Counterscreen for Cherry Picks | shares compounds with TGFb inhibitor | HepG2 CAGA-GFP viability, ATP luminescence, 18 h; cells stimulated with TGF-beta, 500 pg/mL | Potency, µM (doses to about 46.1 µM), for inactives: at the top dose activity, negative = cytotoxicity, actives largely listed as inhibitors | 1,600 tested, 27% active; further: potency means the concentration at half of the fitted maximal effect; on the % scale 0 is the no-effect control and ±100 the full control effect; nearly all actives have a fitted effect of over 70% in size
TGFb CCL64 inh – qHTS for Inhibitors of TGF-b: CCL64 Cells Orthogonal Assay for Cherry Picks; CCL64 CAGA-GFP reporter, TGF-b stimulated, GFP fluorescence, 18 h; Potency, µM (titrated, usually from 46.1 µM), inactives show at the top dose activity, negative = inhibition, actives largely listed as inhibitors; 1,600 tested, 41% active; shares compounds with TGFb inhibitor; further: potency means the concentration at half of the fitted maximal effect; nearly all actives have a fitted effect of over 65% in size
COP TGFb inh – qHTS for Inhibitors of TGF-b: Hit Validation in HepG2 Cells using COP promoter. AID 720537, 2013. HepG2 COP-GFP TGF-b reporter, GFP fluorescence, 18 h; cells stimulated by added recombinant TGF-beta. Potency, µM (series often up to 46.1 µM), for the others: at the top dose activity, negative = inhibition, hits mostly inhibitors. 1,600 tested, 3% active. shares compounds with TGFb inhibitor; further: potency means the concentration at half of the fitted maximal effect; nearly all actives have a fitted effect of over 70% in size
* hit, by the source's call; i = inactive; ? = inconclusive; . = not tested or not shown. An excerpt weighted towards active compounds, which were near 4.8% of everything screened. Unless noted, the call rests on the fitted dose curve; in most records, active means well fitted curve in the direction sought with a large enough effect; inconclusive means small, poorly fitted or top-dose-only effect, or another doubt; inactive means no such curve, though single readings can be large; an effect the other way counts as inactive or inconclusive.

SMILES	HepG2 tox-1	D3 antag	TGFb inhibitor	DRD3 agonist	ATXN2 expr inh	S2 tox	TGFb confirm	HepG2 tox-2	TGFb CCL64 inh	COP TGFb inh
COc1ccc(C(=O)NCCN(C)C)c2nc3ccccc3cc12	9%	5	7.1µM*	0	3.4µM*	?	10µM*	4.6µM*	?	39%
O=C(c1c[nH]c(C(=O)N2CCN(c3ccccc3F)CC2)c1)c1cccc(Cl)c1Cl	-5%	-5	10µM*	0	.	i	12µM*	?	?	70%
CC1CN(c2nc3ccccc3nc2SCC(=O)Nc2cccc(C(F)(F)F)c2)CC(C)O1 (configuration not stated)	-32%	8	16µM*	5	?	?	23µM*	?	?	29%
CCCCNC(=O)C1CCC(Cn2c(=O)c3sccc3n(Cc3ccccc3)c2=O)CC1 (configuration not stated)	-15%	.	-18%	5	5%	i	.	.	.	.
CC(=O)c1ccc(Nc2nc(-c3ccccc3)nc3ccccc23)cc1	-22%	27	-6%	3	-26%	?	-11%	-10%	-6%	-18%
COc1ccc(CC(=O)Nc2ccc(-c3nc4ccccc4s3)c(C)c2)cc1OC	-17%	.	-1%	2	9%	i	.	.	.	.
Cc1ccc2nc(N3CCN(C(=O)c4ccc(F)cc4)CC3)c(C#N)cc2c1	-17%	-5	10µM*	7	.	i	?	-30%	?	1%
COc1ccc2nc(NC(=O)c3ccc([N+](=O)[O-])o3)sc2c1	-29%	?	8.9µM*	-6	21%	?	2.3µM*	21µM*	12µM*	22%
CC(=O)N1CCCc2cc(S(=O)(=O)N3CCCC(C(=O)N4CCN(c5ccccc5)CC4)C3)ccc21 (configuration not stated)	-31%	15	?	8	?	?	.	.	.	.
C(=C\c1ccccc1)/CN1CCN(C(c2cccs2)c2nnnn2Cc2ccccc2)CC1 (configuration not stated)	-9%	-73*	11µM*	-18	?	?	16µM*	?	?	59%
O=[N+]([O-])c1ccc(NC(=S)NCCc2ccc(Cl)cc2)cc1	11µM*	13	6.3µM*	1	?	?	15µM*	21µM*	4.6µM*	97%
COc1ccc(-c2csc(NC(=O)c3ccccc3NS(=O)(=O)c3ccc(C)cc3)n2)cc1	-44%	6	3.5µM*	8	?	i	6.5µM*	9.2µM*	5.2µM*	46%

Compound activity as filed in PubChem BioAssay.
